FBA Mtb inh: Mtb FBA enzyme inhibitors, primary screen, biochemical, fluorescence, strain H37Rv; purified M. tuberculosis FBA, fluorescence read-out; inhibition, % at 1 µM; hit rate 2.3% among 360,000; AID 588726, 2011; in the data active = inhibition above about 27%;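 also: 0% = vehicle and 100% = reference inhibitor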
Target sequence (P9WQA3 whole entry, looked up): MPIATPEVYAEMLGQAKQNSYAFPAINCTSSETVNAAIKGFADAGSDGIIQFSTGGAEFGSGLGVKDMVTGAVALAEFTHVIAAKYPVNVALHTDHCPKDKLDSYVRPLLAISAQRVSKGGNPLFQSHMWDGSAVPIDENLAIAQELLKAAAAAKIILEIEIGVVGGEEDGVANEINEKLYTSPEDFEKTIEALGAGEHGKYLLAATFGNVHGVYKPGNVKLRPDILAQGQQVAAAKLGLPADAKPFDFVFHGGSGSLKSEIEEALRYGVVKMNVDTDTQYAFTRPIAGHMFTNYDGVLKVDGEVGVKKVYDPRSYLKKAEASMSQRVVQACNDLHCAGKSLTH
3CLpro inhibitor: SARS-CoV 3CLpro protease inhibitors, primary screen, biochemical, quenched FRET; recombinant SARS-CoV 3CLpro, quenched FRET peptide cleavage; inhibition, % at 6 µM; Replicase polyprotein 1ab (Severe acute respiratory syndrome coronavirus), P0C6X7; hit rate 0.14% among 290,000; in the data active = inhibition above about 12%
Vc quorum ag: inducers of Vibrio cholerae quorum light production without autoinducers, primary screen, BH1578 luxS cqsA deficient, single point | V. cholerae BH1578 lux reporter, luminescence, 6 h | activation, % at 18.7 µM | hit rate 0.16% among 350,000 | AID 588436, 2011; in the data active = activation mostly above about 9.7%, no sharp cut-off
PrPC surface inh: inhibitors of human cell surface prion protein PrPC, primary screen, cell-based, TR-FRET | Major prion protein (Homo sapiens), P04156 | TR-FRET read-out | inhibition, % at 13.8 µM | hit rate 0.43% among 370,000; in the data active = inhibition above about 24%; also: 0% = median of the test wells and 100% = reference compound wells
GDH-TPI counter: GDH-TPI coupling enzyme inhibitors, primary screen, artefact control for M. tuberculosis FBA inhibitor project, biochemical, absorbance, full deck | GDH-TPI coupled enzyme counterscreen, NADH absorbance | hit rate 1.2% among 360,000 | inhibition, % at 4.8 µM; in the data active = inhibition above about 30%;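 also: 0% = DMSO wells and 100% = wells lacking the enzyme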
Numbers without * were called inactive; i = inactive; · = not tested or not shown; + = active, no number. Rows were chosen to be rich in hits. Some 3.9% of all compounds tested hit in one or more screens of this group.

SMILES	FBA Mtb inh	3CLpro inhibitor	Vc quorum ag	PrPC surface inh	GDH-TPI counter
CC(C)Oc1cccc(C(=O)C2CCCN(Cc3cnc(N4CCOCC4)s3)C2)c1 (stereo unspecified)	-2.3	2.2	-0.5	2.4	0.0
CCCN1C(=O)c2n[nH]c(C)c2C1c1ccc(Br)cc1 (stereo unspecified)	·	·	·	-0.7	·
CCN=C1NC(CCc2ccccc2)C(C(=O)OC)=C(C)N1Cc1ccccc1C(F)(F)F (stereo unspecified)	·	·	·	4.0	·
CCOC(=O)C(/C=C(\C#N)C(=O)OCC)=C(/N)N1CCN(c2ccc(OC)cc2)CC1	-1.2	4.0	-1.4	-1.2	57.0*
CCOC(=O)CC[C@@H]1CC[C@]2(CCCN(C(=O)c3ccccc3)C2)O1	·	·	·	-1.6	·
CN1C(c2ccccc2)CC2CN(c3ccccc3)C(=O)C21 (stereo unspecified)	·	·	·	0.0	·
Cc1cccc2nc(=S)n(C(=O)c3ccco3)n12	-0.3	-1.4	-0.2	-0.8	27.4
COc1ccc(CCC(=O)Nc2cc(S(C)(=O)=O)ccc2Cl)cc1	1.4	-0.7	i	·	-12.0
O=C(CN1CCCCCC1)Nc1nc2ccccc2s1	-2.9	·	-0.4	-3.7	-1.4
CSCCC(C(=O)Nc1c(C)cccc1C)N1CCN(C/C=C/c2ccccc2)CC1 (stereo unspecified)	2.6	·	·	-0.1	·
COCc1cc(C)nc(SC)c1C#N	0.7	-2.8	-0.3	-3.3	8.8
Nc1ccccc1/C=C/c1ccccc1N	146.4*	·	i	10.4	27.3
O=c1cc(CN2CCN(Cc3ccccc3)CC2)c2ccc(O)c(O)c2o1	5.3	0.6	-1.1	-11.7	12.0
O=C(c1ccco1)n1c(=S)nc2ccccn21	-3.9	0.7	i	-0.5	52.0*
Cc1ccccc1-c1cnc(C(O)c2cc(Cl)cc(Cl)c2)[nH]1 (stereo unspecified)	-0.2	·	i	-5.2	5.3
CCN(CC)C(=O)CSc1nc2c(sc(=S)n2Cc2ccco2)c(=O)n1-c1ccccc1	3.6	8.4	-5.9	8.3	10.8
Nc1ccc(-c2nc3cc(N)ccc3n2CCO)cc1	+	-2.9	i	4.9	14.1
COc1ccc(/C=C/C(=O)Nc2c(C(=O)O)[nH]c3ccccc23)cc1OC	1.4	1.8	-0.5	-1.8	31.2*
Cc1cc(OCC(=O)NC2CC(C)(C)NC(C)(C)C2)c2c(C)c(C)c(=O)oc2c1	131.2*	-0.1	-0.2	-6.0	24.4
CCOC(=O)c1cc2c(=O)n3ccccc3nc2n(Cc2ccccc2)c1=N	79.1*	7.6	1.7	-24.4	-5.9
C=C(C)c1cccc(C(C)(C)NC(=O)N2CCCCC2CC)c1 (stereo unspecified)	179.9*	6.2	-0.3	2.5	4.9
COc1ccc(N(CC(=O)Nc2ccccc2OC)S(=O)(=O)c2ccc(NC(C)=O)cc2)cc1	2.5	-1.1	i	14.1	31.0*
CC1CCCC12NC(=O)NC2=O (stereo unspecified)	-0.4	·	·	-4.4	-1.8
O=C(/C=C/c1ccco1)NC(=S)Nc1cccc(-c2nc3ccccc3s2)c1	0.5	5.0	-0.4	3.0	38.3*
O=C(NN1CCOCC1)c1cc(-c2ccc(Br)s2)nc2ccccc12	5.5	-1.8	i	-1.5	-0.7
SMILES	FBA Mtb inh	3CLpro inhibitor	Vc quorum ag	PrPC surface inh	GDH-TPI counter
COc1ccc(/C=N/NC(=O)c2ccc3ccccc3c2)cc1OS(=O)(=O)c1ccc(NC(C)=O)cc1	1.0	3.0	-0.5	11.8	35.8*
Fc1cccc(-n2c(-c3cccs3)nc3nc4ccccc4nc32)c1	·	4.0	·	·	·
N#CC(C(=O)NC1CC1)c1nc2ccccc2nc1N1CCCC1 (stereo unspecified)	60.6*	-2.4	i	-4.9	19.7
C[C@H]1C/C=C/[C@H]2[C@H](O)[C@H](C)[C@@](C)(O)[C@H]3[C@H](Cc4ccccc4)NC(=O)[C@]32[C@H](O)/C=C/[C@](C)(O)C1	3.8	·	-0.3	·	1.4
OCCC1CCCCN1CC(O)COCc1ccc(Cl)cc1 (stereo unspecified)	-0.3	6.6	-0.2	-3.4	-2.2
Cc1cc(NC(=O)CSC2=Nc3ccccc3C3=NC(Cc4ccccc4)C(=O)N23)n[nH]1 (stereo unspecified)	3.4	0.8	25.8*	2.2	2.1
Cc1ccc(-n2c(O)c(C=Nc3ccccc3-c3n[nH]c(=S)[nH]c3=O)c3ccccc3c2=O)cc1C	4.9	-2.4	i	-19.0	14.4
COc1ccc2nc3cc(Cl)ccc3c(Nc3cc(C(C)C)c(O)cc3C)c2c1	-4.4	-0.7	0.4	-1.7	4.8
COC(=O)c1ccccc1SCc1csc(C)n1	1.4	-2.3	-0.4	8.9	-1.9
CN(C)/C=C/C(=O)c1nnn(C2CCCCC2)c1NC1CCCCC1	-1.4	-2.6	i	15.8	38.5*
C[C@H](CO)N1C[C@H](C)[C@@H](CN(C)S(=O)(=O)c2cn(C)cn2)Oc2ncc(Br)cc2C1=O	2.7	·	-0.6	2.0	9.4
Cc1cc(N2CCNC[C@H]2C)ccc1N1CCN(Cc2ccccc2)[C@H](C)C1	·	·	·	-13.3	·
COc1ccc(OC)c(N(CCN2C(=O)c3ccccc3C2=O)C(=O)C2CCC(=O)C2C)c1 (stereo unspecified)	-1.3	·	i	-5.8	-1.3
COc1ccc2c(CC(=O)NCC3CCC(C(=O)O)CC3)cc(=O)oc2c1 (stereo unspecified)	132.7*	-3.0	i	-7.2	24.8
COc1c(/C=N/Nc2ccc(C(=O)O)cc2)c(CCN(C)C(C)=O)cc2c1OCO2	-1.8	-0.7	-0.6	4.1	36.7*
Cn1c(=O)c2c(nc(N/N=C/c3ccncc3)n2Cc2ccccc2)n(C)c1=O	-0.6	-3.5	i	-10.2	58.6*
O=C(CSc1nnc(COc2ccccc2)n1-c1ccc(Cl)cc1)Nc1ccc2c(c1)OCCO2	·	·	·	4.7	·
CCOC(=O)c1c(C)[nH]c(C(=O)N/N=C/c2ccc(OC)c(OC)c2)c1C	-3.4	-4.4	-0.3	5.2	43.1*
CN(/N=C/c1cccs1)c1cc(=O)n(C)c(=O)[nH]1	-4.5	2.0	-3.6	-4.0	47.8*
Cc1c(C)c2ccc(OCC(=O)Nc3cccnc3)cc2oc1=O	22.4	-2.5	-0.3	-4.0	19.0
CN(C)c1ccc(C(=O)C(O)c2ccccc2Cl)cc1 (stereo unspecified)	2.3	·	·	3.0	45.8*
COc1ccc2cc3cc(C(=O)NCCN4CCc5ccccc5C4)sc3nc2c1	22.2	-5.8	-0.3	-13.6	6.5
COc1ccc(C(=O)c2oc3ccccc3c2NC(C)=O)cc1	-0.3	-1.3	1.6	-19.9	32.9*
O=c1[nH]c(=O)n(Cc2ccco2)c(O)c1C=NCc1cccs1	0.3	6.2	-1.4	-1.2	7.9
COc1cccc(NC(=O)c2oc3ccccc3c2NC(=O)c2ccc3c(c2)OCO3)c1	1.6	2.9	-0.3	-6.3	35.7*
